# Laboratory results taken from publication PMC12864922, “TDP-43 directly inhibits mRNA accumulation in neurites through modulation of mRNA stability”.
# The full ranking holds about 9,900 sequences; the median of “r (bound/input frequency ratio)” is about 0.7, and the highest 2% start at about 6.5. The sample holds the highest values, similar sequences and a random draw of the others, so the mix is not that of the screen.
# B1: ENSMUSG00000034801.21|Sos2 (ssRNA)
# RNA: GGGAGUUCUACAGUCCGACGAUCGCUUCGAUAUCCGCAUGCUAGCCCUCUCCACGGAUUCCACGCAGCUGUCACUUGCUCAGCUCCAGUCACAGCAGCCUUGCUCAUCUUCCAGCUCCUCCUGUCCCACCAAGGCAGAAUUCAAGCCCUCUCUUACCAAAGCUGCCACCAAAGACUUACAAACGGGAGCUUUCCCACCCGCCACUGUAUAGACUGCCUCUGCUGGAAAAUGCAGAAACUCCUCAAUGACCUUGGCCAUAUGUAGUCAUUGACACUGGAAUAGUAUUUGUAAAGGUUUUUAAUUCUCUUGCGGUCGCACUAGUGUGGAAUUCUCGGGUGUCAAGG
# B2: ENSMUSG00000042529.183|Kcnj12 (ssRNA)
# RNA: GGGAGUUCUACAGUCCGACGAUCGCUUCGAUAUCCGCAUGCUAGUUUAAUCUUUCCCUACUGCCCUAAGUCCACUCAUGAAGCUCCCCAGGCCCUUCUGAGAUUGCAGAGGCUGCUUGCUCAUAGCCAUGACCCUGCCUGCUUUUGUCCCACACUGCUGGGGCAGGAUGAUGAAGCCCUGCUGGUCCCAGCCAGUCAUCUCCUGCUGGAAGGCAGAGUCUAGGGGAGAAGAGAAACACCCCCACCCCCACCCCUAUCCCGCACCAGCCCCCUGCCACCAUAGAGAUAGACCAGAGAAAUGUCACUCUUGCGGUCGCACUAGUGUGGAAUUCUCGGGUGUCAAGG
# B3: ENSMUSG00000061578.815|Ksr2 (ssRNA)
# RNA: GGGAGUUCUACAGUCCGACGAUCGCUUCGAUAUCCGCAUGCUAUGGGACUCUUUUUAUGAGGAACCAGUCCUGUUGAAUCGGGGUGCUCUGUAUUAGUUAUUUUUGUAACUUGUGAUUGUAACCAAAUGCCCGAUAGAAACAGCAUUCUGGCUCACAGUUUCAAAGGGCUCAGUCCAUAGCUGCCUGACUCUGUGUUUCUAGGCCUUUCUUGAGGCAAGUGUUCAUCAUGAUAGUGUGAGGGUGAGGAGGAGUUUCUUCAUGGCAAACAGGAAGCAAAGAGCAAUACAGGAAAAGGUCAGGGGCUCUUGCGGUCGCACUAGUGUGGAAUUCUCGGGUGUCAAGG
# B4: ENSMUSG00000061578.1222|Ksr2|31:35;225:229 (ssRNA)
# RNA: GGGAGUUCUACAGUCCGACGAUCGCUUCGAUAUCCGCAUGCUAGAAUGAGCCGCUGGGAUAUUGACAUGGAGAACACAUGAUGGAAAAAGCCUCCACACCCAACAUAACUCUCCAGAGAGAUAUUGAAAGUGAUGGGCAGAGAGUCUGACAAUGACCCAGGGGUCAUUGUGAGUCCUAGGCUGAAUCUGUAAUGGGGUCCAAAGUGCAGGAGAGACUGCAUUCACCUUGUUGGUGGGGUGGGGCUUCUUUCAUUACUUUAAGUAUCUCAUACGGCUUGAGGCAUGGGAAACAGCACCUUGUCUCUCUUGCGGUCGCACUAGUGUGGAAUUCUCGGGUGUCAAGG
# B5: ENSMUSG00000022095.104|Fam160b2 (ssRNA)
# RNA: GGGAGUUCUACAGUCCGACGAUCGCUUCGAUAUCCGCAUGCUAGCUGUUGCAAAAUUCCCAACUGCCUCCUGGCAGAGGCCCAAAGUAUGCUCUGCGCCCAGGCGGGGGCAGCUGCUAACAAGAGCCCUGGCGCAGCUGCAGCCAGGGCAGGCGAGAGCCUUGGAGCUGGGUGCCAGGCUCCAGCUCCAGCUCCAGCUGGUUCCUCUCUGGCGCCUUCUGAACCCGUCUCAGCAAGUCCGAAACACCUGGGCAGAGAGGUCAUUGACCAGGGAUGGGGGCCCUUGCCCUCUGAAUCCUGCCCACUCUUGCGGUCGCACUAGUGUGGAAUUCUCGGGUGUCAAGG
# B6: ENSMUSG00000061578.919|Ksr2|82:86 (ssRNA)
# RNA: GGGAGUUCUACAGUCCGACGAUCGCUUCGAUAUCCGCAUGCUACAAUUCUACCCAUGACAGACAUGUCCCAUCCAUGAGCCCAGAUAGUCAAAGACUUCAGCACAAGGGUGUUUAGAGUAGGCACACACGAAGUAUCAAUAAGGUUAUUGAGAUGAGGAUUUAGAAAGAUCCAUGUAUAAAAGGUCUAGAAGGAUGAAGAUCUAAAACAAGAAGACUGCAUGUUAACGCUCCUGCCACUGUUGCCCCUUCCUUUACCCUUGGCAGACAUUGCUAAUCAAUCUCAGCACAGUUUCCAACCACAGCUCUUGCGGUCGCACUAGUGUGGAAUUCUCGGGUGUCAAGG
# B7: ENSMUSG00000061578.806|Ksr2 (ssRNA)
# RNA: GGGAGUUCUACAGUCCGACGAUCGCUUCGAUAUCCGCAUGCUACCUCUCUCCAAUCUUUACCUUUGCCUCUACUAGAUGAUCUUGCAUCUGUCUUUGUGGGACUCUUUUUAUGAGGAACCAGUCCUGUUGAAUCGGGGUGCUCUGUAUUAGUUAUUUUUGUAACUUGUGAUUGUAACCAAAUGCCCGAUAGAAACAGCAUUCUGGCUCACAGUUUCAAAGGGCUCAGUCCAUAGCUGCCUGACUCUGUGUUUCUAGGCCUUUCUUGAGGCAAGUGUUCAUCAUGAUAGUGUGAGGGUGAGGAGCUCUUGCGGUCGCACUAGUGUGGAAUUCUCGGGUGUCAAGG
# B8: ENSMUSG00000043670.134|Diras1 (ssRNA)
# RNA: GGGAGUUCUACAGUCCGACGAUCGCUUCGAUAUCCGCAUGCUACCUGGCCACCCCGAGUACCACCUCUGGAAUAGCAGACGCCCACAGCACAAGCCCAGGACUGUCCCUUCAGGGGAGGCACACUGGAACCCUGAACUUGGAGUGUGGAGUGGCUGCCUGGACACUGCCCACCUGGACACCAGCCUUCUGCUGAGAUAGAGACCUUGGCACAGUGGCACCUCGACAGCCACCCCGACUGGGGGUUUGGGGUGCUGAGGGUGGGGUGCCCAGCUGAGAGUCUAUCAGCAAAGUCCCUGUGUGCGCUCUUGCGGUCGCACUAGUGUGGAAUUCUCGGGUGUCAAGG
# B9: ENSMUSG00000058297.456|Spock2|123:127 (ssRNA)
# RNA: GGGAGUUCUACAGUCCGACGAUCGCUUCGAUAUCCGCAUGCUAUCACACAGGUCAGAUUAUUGUCGGUCCUGCGGGCCUCAUCCUUGAAUAAGCUGCCUGCCCAGUUCCUCCAUCCGUGUUCCUGCCUGCUCCCGUUCCCUUGUUGCGGGCAGGAGAGGUAGGGCACACAUGGAAAGAGUUCAACCAAAUUACGGCAGCACCACAUCUUGCCGAGCCCUGGAGCUGCCCUACUAAGAGCCUCCUUAGCCCUGGGUGCUGGGAAGGAUGGUGUACGUUGGGGAAGUUUGAGGUUGGAGAGAGUACUCUUGCGGUCGCACUAGUGUGGAAUUCUCGGGUGUCAAGG
# Molecular target: TDP-43 (Homo sapiens, UniProt Q13148 1-414)
# Sequence (Q13148 whole entry): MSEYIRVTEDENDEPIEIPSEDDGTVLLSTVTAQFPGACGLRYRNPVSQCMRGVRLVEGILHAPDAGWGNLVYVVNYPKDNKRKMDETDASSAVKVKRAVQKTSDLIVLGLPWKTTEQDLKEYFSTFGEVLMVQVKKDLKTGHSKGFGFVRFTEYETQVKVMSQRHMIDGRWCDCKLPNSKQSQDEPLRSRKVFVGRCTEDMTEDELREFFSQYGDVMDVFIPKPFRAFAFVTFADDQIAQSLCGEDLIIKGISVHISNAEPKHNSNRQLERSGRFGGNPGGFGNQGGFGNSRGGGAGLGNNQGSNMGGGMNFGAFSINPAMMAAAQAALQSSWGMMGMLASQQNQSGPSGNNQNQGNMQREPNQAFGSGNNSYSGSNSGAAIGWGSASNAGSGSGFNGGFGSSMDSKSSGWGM
# Assay: RNA Bind-n-Seq with designed 260-mer pool; 25 mM Tris-HCl, 150 mM KCl, 3 mM MgCl2, BSA (printed 500 mg/mL), 20 units/mL SUPERase IN; pH not stated; 500 nM RNA pool, 1 h, 4 C; TDP-43 5, 50, 500 nM; high values mean tight binding
# Settings: protein: recombinant; tags: SBP (GST cleaved off with PreScission; pGEX-GST-SBP)
# Summary of the method: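 Duplicate measurements used two independent batches of recombinant SBP-tagged TDP-43, which was captured on streptavidin beads at 5, 50 or 500 nM. The beads were incubated with 500 nM of an in vitro-transcribed 260-nt 3′ UTR oligo pool for 1 h at 4 °C in 25 mM Tris-HCl, 150 mM KCl, 3 mM MgCl2, BSA and SUPERase IN. After washing, biotin elution, reverse transcription, PCR amplification and sequencing, binding was expressed as R: each oligo's normalized read abundance in the bound sample over its abundance in input.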
row,Binder,binding signal
1,B1,1.01 R (bound/input frequency ratio)
2,B2,1.85 R (bound/input frequency ratio)
3,B3,2.37 R (bound/input frequency ratio)
4,B4,0.49 R (bound/input frequency ratio)
5,B5,0.438 R (bound/input frequency ratio)
6,B6,0.397 R (bound/input frequency ratio)
7,B7,0.325 R (bound/input frequency ratio)
8,B8,0.868 R (bound/input frequency ratio)
9,B9,0.829 R (bound/input frequency ratio)
